Test results: the supplement of paper PMC3334620
Whole data set: some 33,000 sequences, median “E-score (-0.5 to 0.5)” near -0.016, cut for the highest 2% near 0.32. The entries come from a sample that favours the highest values as a whole.

Molecular target: T1, Stp1 (UniProt B3LFK1)
T1 sequence: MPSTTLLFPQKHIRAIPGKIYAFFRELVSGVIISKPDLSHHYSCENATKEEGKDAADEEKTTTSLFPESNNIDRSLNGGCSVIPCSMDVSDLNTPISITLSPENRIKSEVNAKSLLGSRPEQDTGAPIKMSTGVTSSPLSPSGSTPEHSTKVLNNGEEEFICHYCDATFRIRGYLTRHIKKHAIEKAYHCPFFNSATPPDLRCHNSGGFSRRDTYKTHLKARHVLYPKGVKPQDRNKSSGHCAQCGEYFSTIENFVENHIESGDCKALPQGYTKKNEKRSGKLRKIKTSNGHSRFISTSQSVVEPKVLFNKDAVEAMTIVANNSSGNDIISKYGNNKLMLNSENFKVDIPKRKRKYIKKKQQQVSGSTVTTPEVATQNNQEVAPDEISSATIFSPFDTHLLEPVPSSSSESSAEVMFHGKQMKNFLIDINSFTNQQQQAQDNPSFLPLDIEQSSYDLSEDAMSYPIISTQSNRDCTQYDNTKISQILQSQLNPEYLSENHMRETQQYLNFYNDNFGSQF
Assay: PBM E-score (8-mer binding enrichment) (E-score (-0.5 to 0.5)); higher = stronger / more preferred TF binding
Conditions: protein concentration: 200 nM; construct: GST-full length
How it was run: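 PURExpress in vitro transcription/translation supplied GST-tagged yeast transcription factors, either full-length or DNA-binding domain. Applied at about 100-200 nM to universal all-10-mer Agilent arrays double-stranded by primer extension, the bound protein was detected with fluorescent anti-GST. E-scores, modified Wilcoxon-Mann-Whitney statistics, were given by the Universal PBM Analysis Suite to ungapped eight-base words pooled with their reverse complements after masliner normalisation.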

First: GCCGTAAA
Second: GCCGTATA
The “PBM E-score” value of the first is lower: 0.369 for the first, 0.475 for the second.

Going from ACCGTAAC to CGATCGAG, the “PBM E-score” value falls from 0.0376 to 0.0366.

Compared with AACTCAGA, ATCGCCGG is higher in “PBM E-score” value: 0.183 for the first, 0.192 for the second.

Compared with CTCGCCGA, CTCGCCAC is higher in “PBM E-score” value: -0.0672 for the first, -0.0166 for the second.

First: ATCGCCGC
Second: ATCGCCGA
The “PBM E-score” value of the first is higher: 0.45 for the first, 0.212 for the second.

First: CTCGCCGC
Second: CATTGGAC
The “PBM E-score” value of the first is higher: 0.353 for the first, -0.155 for the second.

First: AGCTACTG
Second: AAAACATG
The “PBM E-score” value of the first is lower: -0.229 for the first, -0.00948 for the second.

Going from CTAGAGAA to CCACCTAG, the “PBM E-score” value falls from 0.23 to -0.373.

Going from CAGTCTGG to CCCCTTAA, the “PBM E-score” value rises from -0.218 to -0.172.

Going from CCACGGAG to ACACGGTG, the “PBM E-score” value falls from 0.159 to 0.154.

Going from CCACGGCG to TCACGGAA, the “PBM E-score” value falls from 0.478 to 0.173.

Compared with ACACGGCG, TGACGGCA is lower in “PBM E-score” value: 0.488 for the first, 0.175 for the second.

Compared with ACACGGAG, CCACGGGG is lower in “PBM E-score” value: 0.295 for the first, -0.124 for the second.

Compared with TCACGGCA, ACACGGCT is higher in “PBM E-score” value: 0.401 for the first, 0.458 for the second.

Going from ACACGGAT to ACACGGGT, the “PBM E-score” value falls from 0.315 to 0.202.

Going from GCTGCGAC to TAACCCCA, the “PBM E-score” value falls from -0.089 to -0.336.

Compared with CAACACGA, GCGCGAGA is higher in “PBM E-score” value: 0.0474 for the first, 0.107 for the second.

Compared with AACAGTAC, CCACGGCA is higher in “PBM E-score” value: 0.0276 for the first, 0.46 for the second.

Compared with CCACGGAA, CCACGGCC is lower in “PBM E-score” value: 0.198 for the first, 0.185 for the second.

Compared with ACGGGGGC, GTGAAGTA is higher in “PBM E-score” value: -0.325 for the first, -0.0855 for the second.

First: CCCGCGCA
Second: CCCGCGTA
The “PBM E-score” value of the first is higher: -0.0346 for the first, -0.0603 for the second.

First: ACCGCGCC
Second: ACCGCGTA
The “PBM E-score” value of the first is higher: 0.3 for the first, 0.051 for the second.

Compared with GCCGCGCA, ACCGCGCA is lower in “PBM E-score” value: 0.476 for the first, 0.0261 for the second.

Going from GCCGCGTA to ACCGCGCG, the “PBM E-score” value falls from 0.465 to 0.209.

Compared with GCCGCGCC, AATCATTC is lower in “PBM E-score” value: 0.46 for the first, 0.146 for the second.

Compared with GAGAGCCC, AATCGTAC is higher in “PBM E-score” value: -0.302 for the first, 0.12 for the second.

Compared with ATGCCATA, CCCCTGCC is lower in “PBM E-score” value: 0.117 for the first, -0.198 for the second.

Going from CGCCTCTC to AGACGCCA, the “PBM E-score” value falls from 0.0325 to 0.00574.

Going from AGACGCCC to CGACGCCG, the “PBM E-score” value rises from 0.0951 to 0.457.

Compared with AGACGCCG, CGACGCCA is lower in “PBM E-score” value: 0.405 for the first, 0.106 for the second.

Going from CGACGCCC to CATATCTC, the “PBM E-score” value falls from 0.0245 to -0.0779.

First: CGAGAAAG
Second: GACTACGC
The “PBM E-score” value of the first is higher: -0.0578 for the first, -0.174 for the second.

Compared with ACATTCAC, AGGTGAAG is lower in “PBM E-score” value: -0.0143 for the first, -0.132 for the second.

Going from ACAGGGTA to ATTGCGCG, the “PBM E-score” value rises from -0.125 to 0.32.

Going from ATTGCGCA to ATTGCGCC, the “PBM E-score” value rises from -0.0299 to 0.308.

Compared with GGGAGCTA, GCGCCGAA is higher in “PBM E-score” value: -0.235 for the first, 0.389 for the second.

Going from GCGCCGAC to CTGCCGAA, the “PBM E-score” value falls from 0.309 to 0.127.

Going from ATGCCGAA to GTGCCGAA, the “PBM E-score” value rises from 0.311 to 0.322.

Compared with TCGCCGAA, GCTTCGCC is lower in “PBM E-score” value: 0.105 for the first, -0.0679 for the second.

Compared with CCAGCGAA, CGCCGTCA is higher in “PBM E-score” value: -0.209 for the first, 0.216 for the second.

Compared with GGCCGTTA, AGCCGTCC is higher in “PBM E-score” value: 0.1 for the first, 0.308 for the second.

Compared with AGCCGTTG, AGCCGTTA is lower in “PBM E-score” value: 0.26 for the first, 0.159 for the second.

First: CGCCGTTA
Second: AGCCGTTC
The “PBM E-score” value of the first is lower: 0.381 for the first, 0.424 for the second.

Going from CGCCGTCC to CACCGTTC, the “PBM E-score” value falls from 0.443 to 0.0204.

Going from CACCGTTA to CCCCGTTC, the “PBM E-score” value falls from 0.0959 to -0.235.

Compared with CGCCGTTC, ATCGTAGG is lower in “PBM E-score” value: 0.464 for the first, -0.121 for the second.

First: TGAGCGAA
Second: CAGCCAGC
The “PBM E-score” value of the first is higher: 0.0336 for the first, -0.244 for the second.

Going from CCTGCGAC to AATCTTCG, the “PBM E-score” value rises from -0.287 to 0.196.

Going from AGAACATA to CGCCGCCC, the “PBM E-score” value rises from 0.00125 to 0.346.

Going from AACCGCCC to AACCGCCA, the “PBM E-score” value falls from -0.149 to -0.153.

Going from CGCCGCCA to AACCGCCG, the “PBM E-score” value rises from 0.154 to 0.324.

Compared with CCCCGCCG, GGCCGCCC is lower in “PBM E-score” value: 0.0774 for the first, -0.0498 for the second.

Compared with AGCCGCCG, CTCCGCCC is lower in “PBM E-score” value: 0.361 for the first, -0.192 for the second.

First: AGCCGCCA
Second: AGCCGCCC
The “PBM E-score” value of the first is lower: -0.122 for the first, 0.11 for the second.

Compared with CGCCGCCG, ATTCTCAC is lower in “PBM E-score” value: 0.402 for the first, 0.0144 for the second.

Compared with AAGAGTAC, GGACTCTA is lower in “PBM E-score” value: -0.0411 for the first, -0.344 for the second.

Compared with AGCTTCAC, CAGCTAAC is higher in “PBM E-score” value: -0.221 for the first, -0.171 for the second.

First: AACCTCTA
Second: CGCAGTTA
The “PBM E-score” value of the first is lower: -0.104 for the first, 0.0737 for the second.

First: AGCACGAA
Second: GGCACAAA
The “PBM E-score” value of the first is lower: 0.0412 for the first, 0.374 for the second.

Compared with GGCAAAAC, GGCAAAAA is higher in “PBM E-score” value: 0.254 for the first, 0.388 for the second.

Going from GGCAAGAA to GGCACTAA, the “PBM E-score” value rises from 0.22 to 0.392.

First: GGCACGAC
Second: AGCACAAA
The “PBM E-score” value of the first is higher: 0.208 for the first, 0.206 for the second.

Compared with TGCACTAA, GGCACGAA is higher in “PBM E-score” value: 0.109 for the first, 0.389 for the second.

Going from TGCACAAA to AGCACTAA, the “PBM E-score” value rises from 0.0921 to 0.132.

First: CATGCACA
Second: TATCAGAA
The “PBM E-score” value of the first is lower: 0.0872 for the first, 0.22 for the second.

First: CTTGCTTA
Second: AGGGCCGC
The “PBM E-score” value of the first is lower: -0.203 for the first, 0.168 for the second.

First: TGCCTCAA
Second: TATTGCGA
The “PBM E-score” value of the first is lower: -0.019 for the first, 0.165 for the second.

First: CACCTCAA
Second: AGCTGCAC
The “PBM E-score” value of the first is higher: 0.0958 for the first, -0.111 for the second.

Going from CAAGTCGG to TACACGCA, the “PBM E-score” value falls from -0.0998 to -0.204.

First: AGTTTATA
Second: GGTTTATA
The “PBM E-score” value of the first is higher: 0.153 for the first, 0.0512 for the second.

First: CGTTTATA
Second: GATTGTCC
The “PBM E-score” value of the first is higher: 0.331 for the first, -0.0756 for the second.

First: AAAACAAA
Second: CCTGGACA
The “PBM E-score” value of the first is higher: 0.128 for the first, -0.187 for the second.

Compared with CTGAGGTA, AGAAAGCA is higher in “PBM E-score” value: -0.0424 for the first, 0.158 for the second.

Compared with ATCACTAA, GGCGCGAC is higher in “PBM E-score” value: 0.0331 for the first, 0.36 for the second.

Going from CGCGCGAC to CGCGCGAA, the “PBM E-score” value rises from 0.12 to 0.129.

Compared with GGCGCGAA, AGCGCGAC is lower in “PBM E-score” value: 0.37 for the first, -0.149 for the second.

First: AGCGCGAA
Second: CTGGGAAC
The “PBM E-score” value of the first is higher: 0.0676 for the first, 0.0375 for the second.

Going from AGTCGATG to AGTGGGGC, the “PBM E-score” value falls from -0.194 to -0.231.

Going from CCAAGGCG to ACAAGGCG, the “PBM E-score” value rises from 0.341 to 0.38.

Compared with ACGGGGCG, ATAAGGCG is lower in “PBM E-score” value: 0.366 for the first, 0.365 for the second.

Going from CCAAGGCA to ATAAGGCA, the “PBM E-score” value rises from 0.173 to 0.299.

First: ATAAGGCC
Second: CCAAGGCC
The “PBM E-score” value of the first is lower: 0.0529 for the first, 0.171 for the second.

Compared with ACAAGGCC, ACGGGGCT is lower in “PBM E-score” value: -0.026 for the first, -0.161 for the second.

Going from ACAAGGCT to ACGGGGCC, the “PBM E-score” value falls from 0.198 to -0.0286.

First: CGAGAAGC
Second: CAACCTTG
The “PBM E-score” value of the first is lower: -0.112 for the first, 0.0792 for the second.

Going from CTCCCTGC to CTTGATCC, the “PBM E-score” value rises from -0.293 to 0.0811.
